# Measured values from PubChem BioAssay (NCATS).
# Records with an inconclusive call do not appear. A number with no mark means an inactive call. Active and inactive are the calls of the source. Calls come from the whole dose curve.
# Assay: Primary qHTS for inhibitors of SARS-S pseudo-typed particle cell entry (AID 1479145); note: nearly all actives have a fitted effect of over 45% in size
# Conditions: SARS-S pseudotyped particle cell entry, luciferase reporter; series mostly up to 57.1 µM; activity change, negative = inhibition: at the top concentration
# % is set by controls: 0 for no effect and ±100 for the full control effect.
Structure (SMILES),"activity change, negative = inhibition",outcome
CCC1C(C)=NN=C(c2ccc(OC)c(OC)c2)c2cc(OC)c(OC)cc21 (stereo not given),-9.43%,
CCCCNCC(O)c1ccc(O)cc1 (stereo not given),,inactive
O=C(NCNC(=O)NC1C(=O)NC(=O)N1CO)NC1C(=O)NC(=O)N1CO (stereo not given),-28.1%,
Cn1sc(Cl)cc1=O,,inactive
CCC1(C)CC(=O)NC(=O)C1,,inactive [at 114 µM]
C[C@@H]([C@H](O)c1ccccc1)N(C)C,-24.3%,
O=[N+]([O-])C(Br)(CO)CO,,inactive
O=S(=O)(O)c1cc(O)ccc1O,-29.9%,
CC(C)CCC(=O)O[C@H]1CC[C@H]2[C@@H]3CCC4=CC(=O)CC[C@]4(C)[C@H]3CC[C@]12C,,inactive
O=c1[nH]cc(N(CCCl)CCCl)c(=O)[nH]1,,inactive [at 114 µM]
O=P(O)(O)C(Cl)(Cl)P(=O)(O)O,-10.6% [at 5.34 µM],
CC(=O)O[C@H]1CC[C@H]2[C@@H]3CCC4=CC(=O)CCC4=C3C=C[C@]12C,1.11%,
CCOC(=O)c1ccccc1C(=O)OCC,,inactive
COc1cc2c(cc1OC)[C@@]13CCN4CC5=CCO[C@H]6CC(=O)N2[C@H]1[C@H]6[C@H]5C[C@H]43,-21%,
c1ccc2sc(SNC3CCCCC3)nc2c1,-18.3% [at 114 µM],
C[N+]1(C)CCCCC1COC(=O)C(O)(c1ccccc1)c1ccccc1 (stereo not given),-0.623%,
O=C(C[C@@H]1NCCC[C@H]1O)Cn1cnc2cc(Br)c(Cl)cc2c1=O,,inactive
O=C(O)C(Cl)(Cl)Cl,-7.54%,
O=[N+]([O-])c1cc(I)c(O)c(I)c1,-17.6%,
CC1CCC(C(C)C)C(OC(=O)c2ccccc2N)C1 (stereo not given),-23.1%,
